Data reported in PubChem BioAssay (EPA / NIEHS).
The source made the active and inactive calls. The calls were made as follows: active = hit-call score of the fitted dose curve at least 0.9, where 1 is the maximum; inactive = score below 0.9.

Target: Transcription factor E2F1 (Homo sapiens) (UniProt Q01094)
Assay: ATG_E2F_CIS: Attagene CIS-FACTORIAL HepG2 Assay for human E2F Transcription Factor 1 (AID 2282935)
Conditions: HepG2 Attagene cis-reporter, E2F reporter RNA transcripts; actives raise or lower the signal
Method: ATG_CIS is a cell-based, multiplexed-readout assay that uses HepG2, a human liver cell line, with measurements taken at 24 hours after chemical dosing in a 24-well plate.ATG_E2F_CIS is one of 52 assay component(s) measured or calculated from the ATG_CIS assay. It is designed to make measurements of mRNA induction, a form of inducible reporter, as detected with fluorescence intensity signals by Reverse transcription polymerase chain reaction (RT-PCR) and Capillary electrophoresis technology.Data from the assay component ATG_E2F_CIS was analyzed into 1 assay endpoint. This assay endpoint, ATG_E2F_CIS, was analyzed with bidirectional fitting relative to DMSO as the negative control and baseline of activity. Using a type of inducible reporter, measures of mRNA for gain or loss-of-signal activity can be used to understand the reporter gene at the transcription factor-level as they relate to the gene E2F1. Furthermore, this assay endpoint can be referred to as a primary readout, because this assay has produced multiple assay endpoints where this one serves a reporter gene function. To generalize the intended target to other relatable targets, this assay endpoint is annotated to the dna binding intended target family, where the subfamily is E2F transcription factor.
Human liver HepG2 cells are transiently transfected with multiple reporter transcription units (MRTUs) in 6-well plates using FuGene 6 reagent (Roche; 3 ml FuGene/1 mg DNA). The MRTU constructs are regulated by a cis-regulating element (promoter). […] A major difference between the CIS and TRANS system is that in CIS activities of endogenous TFs are measured, whereas the TRANS assay evaluates changes in activities of exogenous, chimeric NR-Gal4 proteins. […] At the end of 24 hour incubation, total RNA was isolated using TriZol reagent (Invitrogen). The isolated RNA is then reverse-transcribed using oligo(dT) primer and Mo-MLV reverse transcriptase (Invitrogen) with DNAse I (Ambion) treatment for 30 min. The one-tenth of the produced cDNA was amplified by PCR using Taq DNA polymerase (Invitrogen) and two reporter sequence-specific primers. The PCR products were fluorescently labeled by primer extension with 6-arboxyfluorescein (6-FAM) 5'-labeled reporter sequence-specific primer (2 min at 95 C, 20 s at 68 C and 10 min at 72 C) and these products were digested with 5U of HpaI (New England Biolabs) for 2h at 37 C. The fragments were purified using Qiaquick PCR columns (Qiagen), analyzed on an ABI 3130xL genetic analyzer (Applied Biosystems) with peak positions identified by using a set of X-rhodamine (ROX)-labeled MapMarker1000 molecular weight standards (BioVentures). The raw capillary electrophoresis data was processed using Attagraph software (Attagene).

Chain of Transcription factor E2F1 (Homo sapiens) (Q01094 whole entry, looked up): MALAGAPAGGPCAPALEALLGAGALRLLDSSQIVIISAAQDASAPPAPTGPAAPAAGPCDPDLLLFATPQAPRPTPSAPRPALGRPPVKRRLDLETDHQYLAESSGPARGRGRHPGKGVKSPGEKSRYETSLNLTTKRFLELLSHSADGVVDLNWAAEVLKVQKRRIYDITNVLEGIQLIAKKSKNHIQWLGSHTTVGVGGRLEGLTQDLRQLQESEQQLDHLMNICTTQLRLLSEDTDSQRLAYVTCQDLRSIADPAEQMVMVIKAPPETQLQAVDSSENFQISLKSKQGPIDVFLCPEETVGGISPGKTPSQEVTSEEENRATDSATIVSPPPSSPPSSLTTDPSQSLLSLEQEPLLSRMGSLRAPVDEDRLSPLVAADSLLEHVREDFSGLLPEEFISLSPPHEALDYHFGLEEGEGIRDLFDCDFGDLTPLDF

Row | SMILES | outcome | AC50
1 | Cc1cc(N=Nc2ccccc2C)ccc1N | inactive | –
2 | Nc1cc(Cl)cc(C(=O)O)c1Cl | inactive | –
3 | CN(C)c1ccccc1 | inactive | –
4 | O=Cc1ccco1 | inactive | –
5 | [O-][Cl+]O | inactive | –
6 | c1ccc2c(c1)oc1ccccc12 | inactive | –
7 | c1ccc(NNc2ccccc2)cc1 | inactive | –
8 | CCCCOC(=O)c1ccccc1C(=O)OCc1ccccc1 | inactive | –
9 | Clc1ccccc1Cl | inactive | –
10 | O=P(OCCCl)(OCCCl)OCCCl | inactive | –
11 | N#CC(Br)Br | inactive | –
12 | CCCCCOC(=O)c1ccccc1C(=O)OCCCCC | inactive | –
13 | CCOC(=O)[C@]1(c2ccccc2)Oc2ccccc2[C@@H]1N | inactive | –
14 | C[N+](C)(C)CC1CO1 (stereo not given) | inactive | –
15 | CCN(CC)CCO | inactive | –
16 | O=[N+]([O-])C(Br)(CO)CO | inactive | –
17 | CC(C)(C)OOC(=O)c1ccccc1 | – | 158 µM (active)
18 | Clc1ccc(C(c2ccc(Cl)cc2)C(Cl)Cl)cc1 | inactive | –
19 | O=[N+]([O-])c1ccc(Oc2ccc(Cl)cc2Cl)cc1 | inactive | –
20 | CC(O)CCO (stereo not given) | inactive | –

Row | SMILES | outcome | AC50
21 | ClC1=C(Cl)[C@]2(Cl)[C@H]3[C@H]([C@@H]4C=C[C@H]3C4)[C@@]1(Cl)C2(Cl)Cl | inactive | –
22 | CN(C)C(=O)Nc1ccc(Cl)cc1 | inactive | –
23 | Nc1ccc(Cl)cc1N | inactive | –
24 | O=C1CCCO1 | inactive | –
25 | COc1cc(C=O)cc2c1[C@H](COC(N)=O)[C@]1(OC(C)=O)ON2C[C@H]2[C@@H]1N2C(C)=O | – | 61.5 µM (active)
26 | OCCCBr | inactive | –
27 | Nc1ccc(N=Nc2ccccc2)cc1 | inactive | –
28 | Nc1ccc([N+](=O)[O-])cc1 | inactive | –
29 | CC(C)(C)C(O)(CCc1ccc(Cl)cc1)Cn1cncn1 (stereo not given) | inactive | –
30 | CCCSC(=O)N(CCC)CCC | inactive | –
31 | Nc1ccc(Cc2ccc(N)cc2)cc1 | inactive | –
32 | C[C@]12C=CC3=C4CCC(=O)C=C4CC[C@H]3[C@@H]1CC[C@@H]2O | inactive | –
33 | Cc1ccc([N+](=O)[O-])cc1 | inactive | –
34 | CS(=O)(=O)NC(=O)c1cc(Oc2ccc(C(F)(F)F)cc2Cl)ccc1[N+](=O)[O-] | inactive | –
35 | Cc1ccc(N)cc1 | inactive | –
36 | COP(=S)(OC)SCN1C(=O)c2ccccc2C1=O | inactive | –
37 | c1ccc2c(c1)-c1cccc3cccc-2c13 | inactive | –
38 | Cc1cccc(N)c1N | inactive | –
39 | [As]#[In] | inactive | –
40 | CN(C)[C@@H]1C(=O)C(C(N)=O)=C(O)[C@@]2(O)C(=O)C3=C(O)c4c(O)cccc4[C@@](C)(O)[C@H]3C[C@@H]12 | inactive | –
